Data on 3 compounds can be found in PubChem BioAssay (EPA / NIEHS).

Holding throughout (conditions): mRNA level, 48 h; actives raise or lower the signal
Read-out in experiment [1]: Cytochrome P450 4A22 (Homo sapiens) (UniProt Q5TCH4)
The experiment in a line: LTEA_HepaRG_CYP4A22: Life Technologies and Expression Analysis (LTEA) Assay for Cytochrome P450 4A22 (CYP4A22) using HepaRG (AID 2283495). Summed up: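 Gene expression measured by qRT-PCR against three housekeeping genes (ACTB, GAPDH, POLR2A), with gain or loss fitted relative to 0.5% DMSO vehicle. HepaRG cultures received 48 h chemical treatment, top concentration 100 uM, half-log steps, duplicate wells.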

Read-out in experiment [2]: Cytochrome P450 7A1 (Homo sapiens) (UniProt P22680)
The experiment in a line: LTEA_HepaRG_CYP7A1: Life Technologies and Expression Analysis (LTEA) Assay for Cytochrome P450 7A1 (CYP7A1) using HepaRG (AID 2283496). Summed up: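 HepaRG, 48 h exposure, 8-pt half-log series from 100 uM, 0.5% DMSO vehicle, duplicates. Readout: TaqMan qRT-PCR mRNA vs three housekeeping genes; bidirectional curve fit against DMSO baseline.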

Read-out in experiment [3]: Glutathione S-Transferase (GSTA2), GSTA2 (gene 2939)
The experiment in a line: LTEA_HepaRG_GSTA2: Life Technologies and Expression Analysis (LTEA) Assay for Glutathione S-Transferase (GSTA2) using HepaRG (AID 2283497). The essentials: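 qRT-PCR readout of GSTA2 transcript, normalized to three housekeeping genes, fitted bidirectionally against 0.5% DMSO baseline. Differentiated HepaRG cells received compound for 48 h at 8 concentrations (top 100 uM, half-log steps).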

Read-out in experiment [4]: Glutamate-cysteine ligase catalytic (GCLC), GCLC (gene 2729)
Put plainly: LTEA_HepaRG_GCLC: Life Technologies and Expression Analysis (LTEA) Assay for Glutamate-cysteine ligase catalytic (GCLC) using HepaRG (AID 2283498). Summed up: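 HepaRG, 48 h exposure, 8-pt half-log series from 100 uM, 0.5% DMSO vehicle; TaqMan qRT-PCR for GCLC mRNA, housekeeping-normalized; bidirectional curve fit vs DMSO baseline.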

Read-out in experiment [5]: growth arrest and DNA damage 45 (GADD45G), GADD45G (gene 10912)
Put plainly: LTEA_HepaRG_GADD45G: Life Technologies and Expression Analysis (LTEA) Assay for growth arrest and DNA damage 45 (GADD45G) using HepaRG (AID 2283499). Summed up:
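GADD45G transcript level by qRT-PCR (housekeeping-normalized: ACTB, GAPDH, POLR2A) after 48 h chemical treatment of a single HepaRG lot in serum-free induction medium; eight-point half-log series up to 100 uM in 0.5% DMSO, duplicates, up- or down-regulation scored.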

Read-out in experiment [6]: Glutamate-cysteine ligase regulatory (GCLM), GCLM (gene 2730)
The experiment in a line: LTEA_HepaRG_GCLM: Life Technologies and Expression Analysis (LTEA) Assay for Glutamate-cysteine ligase regulatory (GCLM) using HepaRG (AID 2283500). The essentials: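 Endpoint is GCLM transcript level by qRT-PCR, normalized to three housekeeping genes, after 48 h chemical exposure of human HepaRG cells (0.5% DMSO vehicle, top 100 uM, half-log dilutions). Fitting was bidirectional relative to DMSO.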

Read-out in experiment [7]: Glutathione S-transferase M3 (GSTM3), GSTM3 (gene 2947)
Put plainly: LTEA_HepaRG_GSTM3: Life Technologies and Expression Analysis (LTEA) Assay for Glutathione S-transferase M3 (GSTM3) using HepaRG (AID 2283501). Summed up: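 GSTM3 transcript levels came from Fluidigm TaqMan qRT-PCR normalized to three housekeeping genes, fitted in both directions against DMSO. HepaRG cultures received chemicals for 48 h in serum-free induction medium (0.5% DMSO), 8 half-log concentrations up to 100 uM, duplicate.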

Read-out in experiment [8]: Heat shock 70 kDa protein 1 (HSPA1A), gene 3303
Put plainly: LTEA_HepaRG_HSPA1A: Life Technologies and Expression Analysis (LTEA) Assay for Heat shock 70 kDa protein 1 (HSPA1A) using HepaRG (AID 2283502). Summed up:
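Cells were plated and cultured for 48 h, then switched to serum-free induction medium. Chemicals were added at eight half-log concentrations up to 100 uM for 48 h. RNA was then isolated and HSPA1A measured by qRT-PCR with bidirectional curve fitting against DMSO.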

Read-out in experiment [9]: Hypoxia-inducible factor 1-alpha (Homo sapiens) (UniProt Q16665)
Put plainly: LTEA_HepaRG_HIF1A: Life Technologies and Expression Analysis (LTEA) Assay for Hypoxia-inducible factor 1 (HIF1A) Trancription factor using HepaRG (AID 2283503). Summed up:
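HIF1A transcript level read by qRT-PCR (ACTB, GAPDH, POLR2A normalization) after 48 h chemical exposure of HepaRG cultures. Eight half-log concentrations, top 100 uM, 0.5% DMSO vehicle, duplicates; bidirectional curve fit against DMSO baseline.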

Read-out in experiment [10]: 3-Hydroxy-3-Methylglutaryl-CoA Synthase 2 (HMGCS2), HMGCS2 (gene 3158)
Put plainly: LTEA_HepaRG_HMGCS2: Life Technologies and Expression Analysis (LTEA) Assay for 3-Hydroxy-3-Methylglutaryl-CoA Synthase 2 (HMGCS2) using HepaRG (AID 2283504). The essentials: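 Readout is HMGCS2 transcript by qRT-PCR, housekeeping-normalised (ACTB/GAPDH/POLR2A) and fitted bidirectionally against 0.5% DMSO. Differentiated HepaRG cells received chemicals 48 h, duplicate wells, eight half-log concentrations topping at 100 uM.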

Read-out in experiment [11]: HGF (gene 3082)
The experiment in a line: LTEA_HepaRG_HGF: Life Technologies and Expression Analysis (LTEA) Assay for Hepatocyte Growth Facto (HGF) using HepaRG (AID 2283505). Summed up:
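HGF transcript was quantified by TaqMan qRT-PCR against three housekeeping genes after 48 h treatment of HepaRG cells. Exposure ran in duplicate over eight half-log steps topping at 100 uM in 0.5% DMSO vehicle.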

Read-out in experiment [12]: Insulin Like Growth Factor 1 (IGF1), IGF1 (gene 3479)
Put plainly: LTEA_HepaRG_IGF1: Life Technologies and Expression Analysis (LTEA) Assay for Insulin Like Growth Factor 1 (IGF1) using HepaRG (AID 2283506). The essentials:
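Cells are thawed, plated and cultured 48 h, then exposed in duplicate to chemical (highest 100 uM, half-log steps, 0.5% DMSO) for another 48 h. Total RNA is analysed by Fluidigm qRT-PCR for IGF1 expression relative to vehicle.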

Read-out in experiment [13]: Intercellular Adhesion Molecule 1 (ICAM1), ICAM1 (gene 3383)
Put plainly: LTEA_HepaRG_ICAM1: Life Technologies and Expression Analysis (LTEA) Assay for Intercellular Adhesion Molecule 1 (ICAM1) using HepaRG (AID 2283507). Summed up:
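ICAM1 transcript levels measured by qRT-PCR, normalized to three housekeeping genes (ACTB, GAPDH, POLR2A), after 48 h chemical exposure of HepaRG cells. Duplicate eight-point half-log series from 100 uM in 0.5% DMSO; gain or loss fitted against vehicle.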

Read-out in experiment [14]: Insulin-like growth factor-binding protein 1 (IGFBP1), IGFBP1 (gene 3484)
Put plainly: LTEA_HepaRG_IGFBP1: Life Technologies and Expression Analysis (LTEA) Assay for Insulin-like growth factor-binding protein 1 (IGFBP1) using HepaRG (AID 2283508). The essentials:
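Read-out is qRT-PCR transcript level normalized to three housekeeping genes, fitted in both directions against 0.5% DMSO. Differentiated HepaRG cells received eight half-log concentrations (top 100 uM) in duplicate for 48 h in serum-free induction medium.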

Read-out in experiment [15]: Interleukin 6 Receptor (IL6R), IL6R (gene 3570)
The experiment in a line: LTEA_HepaRG_IL6R: Life Technologies and Expression Analysis (LTEA) Assay for Interleukin 6 Receptor (IL6R) using HepaRG (AID 2283510). The essentials:
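Cells were thawed, plated and cultured 48 h, then medium was changed to serum-free induction medium. Chemicals were added in duplicate (100 uM top, half-log steps, 0.5% DMSO) for 48 h. Lysates were analyzed by qRT-PCR for IL6R expression.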

Read-out in experiment [16]: Potassium channel subfamily K member 1 (KCNK1), KCNK1 (gene 3775)
Put plainly: LTEA_HepaRG_KCNK1: Life Technologies and Expression Analysis (LTEA) Assay for Potassium channel subfamily K member 1 (KCNK1) using HepaRG (AID 2283511). Summed up: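 HepaRG, 48 h exposure, 8-pt half-log series top 100 uM, 0.5% DMSO vehicle, duplicates. Readout: KCNK1 transcript by qRT-PCR (Fluidigm array), housekeeping-normalized; bidirectional curve fit relative to DMSO baseline.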

Read-out in experiment [17]: JUN Transcription Factor, JUN (gene 3725)
The experiment in a line: LTEA_HepaRG_JUN: Life Technologies and Expression Analysis (LTEA) Assay for JUN Transcription Factor using HepaRG (AID 2283513). The essentials:
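Read-out is JUN transcript level by TaqMan qRT-PCR, normalized to ACTB, GAPDH and POLR2A, after 48 h chemical treatment of HepaRG cells. Concentration-response spanned eight half-log points up to 100 uM in 0.5% DMSO.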

Read-out in experiment [18]: Lipase C (LIPC), LIPC (gene 3990)
The experiment in a line: LTEA_HepaRG_LIPC: Life Technologies and Expression Analysis (LTEA) Assay for Lipase C (LIPC) using HepaRG (AID 2283514). The essentials:
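HepaRG, 48 h exposure, 8-pt half-log series from 100 uM in 0.5% DMSO, duplicates. Readout: LIPC mRNA by Fluidigm qRT-PCR, housekeeping-normalized (ACTB/GAPDH/POLR2A). Gain or loss fitted bidirectionally against DMSO baseline.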

Read-out in experiment [19]: Interleukin 6 (IL6), IL6 (gene 3569)
The experiment in a line: LTEA_HepaRG_IL6: Life Technologies and Expression Analysis (LTEA) Assay for Interleukin 6 (IL6) using HepaRG (AID 2283509). The essentials:
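qRT-PCR read-out of IL6 transcript, normalized to three housekeeping genes, after 48 h chemical exposure of HepaRG cells; 8-point half-log series, top 100 uM, 0.5% DMSO vehicle. Bidirectional curve fitting against DMSO baseline.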

Read-out in experiment [20]: Keratin 19 (KRT19), KRT19 (gene 3880)
The experiment in a line: LTEA_HepaRG_KRT19: Life Technologies and Expression Analysis (LTEA) Assay for Keratin 19 (KRT19) using HepaRG (AID 2283512). Summed up: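 KRT19 transcript measured by TaqMan qRT-PCR, referenced to three housekeeping genes, after HepaRG cells received test chemicals for 48 h. Eight half-log concentrations, top 100 uM, 0.5% DMSO vehicle; increases and decreases both fitted.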

Activity calls are given as the source filed them. The calls were made as follows: active = hit-call score of the fitted dose curve at least 0.9, where 1 is the maximum; inactive = score below 0.9.

Sequence of Hypoxia-inducible factor 1-alpha (Homo sapiens) (Q16665 whole entry, looked up): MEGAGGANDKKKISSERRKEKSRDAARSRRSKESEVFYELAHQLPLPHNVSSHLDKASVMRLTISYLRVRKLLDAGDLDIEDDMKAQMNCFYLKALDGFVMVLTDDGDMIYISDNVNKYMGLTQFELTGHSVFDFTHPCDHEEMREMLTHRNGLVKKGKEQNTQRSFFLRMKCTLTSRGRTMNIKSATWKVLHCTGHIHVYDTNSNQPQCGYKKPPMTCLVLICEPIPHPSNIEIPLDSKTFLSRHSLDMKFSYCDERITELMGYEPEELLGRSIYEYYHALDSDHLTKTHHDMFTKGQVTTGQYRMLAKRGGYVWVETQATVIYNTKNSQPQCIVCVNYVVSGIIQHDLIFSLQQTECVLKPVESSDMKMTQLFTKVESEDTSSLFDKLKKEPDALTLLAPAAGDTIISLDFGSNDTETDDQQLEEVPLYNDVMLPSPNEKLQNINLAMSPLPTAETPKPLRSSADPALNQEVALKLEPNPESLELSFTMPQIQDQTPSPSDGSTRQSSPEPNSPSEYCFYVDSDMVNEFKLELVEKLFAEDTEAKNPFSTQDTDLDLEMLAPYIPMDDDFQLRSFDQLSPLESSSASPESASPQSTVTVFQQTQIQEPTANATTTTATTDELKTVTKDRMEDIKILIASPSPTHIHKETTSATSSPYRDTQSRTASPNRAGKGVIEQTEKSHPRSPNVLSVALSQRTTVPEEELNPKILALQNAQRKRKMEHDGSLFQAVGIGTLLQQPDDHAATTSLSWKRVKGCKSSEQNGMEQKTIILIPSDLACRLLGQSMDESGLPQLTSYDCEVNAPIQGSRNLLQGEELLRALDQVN

As usually defined, the AC50 is the concentration giving half of the maximal activity seen. Consider `CCCCCCCC(=O)O`, for which the compound was called inactive in [1], in experiment [2], in experiment [3], in [4], in experiment [5] and in experiment [6]. In addition, the compound was classed as inactive in [7], in experiment [8], in experiment [9], in experiment [10], in [11] and in [12]. Also, the result in [14], in experiment [15], in [16], in [17] and in [18] was inactive. The AC50 in experiment [13] was 405 nM (active).
Turning to `O=[N+]([O-])c1ccc(O)cc1`, the compound was called inactive in [1], in experiment [2], in experiment [3], in experiment [4], in [5] and in experiment [6]. Moreover, the call in experiment [7], in experiment [8], in experiment [9], in experiment [10], in experiment [11] and in experiment [12] was inactive. Moreover, the compound was classed as inactive in experiment [13], in experiment [14], in [19], in experiment [15], in experiment [16] and in experiment [20]. Also, in [18], the result was inactive.
`C[C@@H]1C[C@H]2[C@@H]3CCC4=CC(=O)C=C[C@]4(C)[C@@]3(F)[C@@H](O)C[C@]2(C)[C@@]1(O)C(=O)COP(=O)(O)O`: the result in [1], in experiment [2], in experiment [3], in experiment [4], in experiment [5] and in experiment [6] was inactive. For the same compound, the compound was called inactive in [7], in [8], in experiment [9], in [10], in experiment [11] and in experiment [12]. For the same compound, the outcome in [13], in [14], in experiment [15], in experiment [16], in experiment [17] and in experiment [18] was inactive.
